# Bioassay records: PubChem, National Center for Advancing Translational Sciences (NCATS)
# In the library only some 12% were active in any assay of this set; here they are far more common.
# G9a block = blocks human histone lysine methyltransferase G9a | Q96KQ7 | G9a H3K9 monomethylation, AlphaScreen, 2 h | Potency, µM (titrated, usually from 102 µM), inactives show top-dose activity, negative = inhibition, usual class: inhibitors | actives 8.8% (n = 350,000) | AID 504332; further: potency means the concentration at half of the fitted maximal effect; on the % scale 0 is the no-effect control and ±100 the full control effect; nearly all actives have a fitted effect of over 75% in size
# Target sequence (Q96KQ7 913-1193 limits assumed): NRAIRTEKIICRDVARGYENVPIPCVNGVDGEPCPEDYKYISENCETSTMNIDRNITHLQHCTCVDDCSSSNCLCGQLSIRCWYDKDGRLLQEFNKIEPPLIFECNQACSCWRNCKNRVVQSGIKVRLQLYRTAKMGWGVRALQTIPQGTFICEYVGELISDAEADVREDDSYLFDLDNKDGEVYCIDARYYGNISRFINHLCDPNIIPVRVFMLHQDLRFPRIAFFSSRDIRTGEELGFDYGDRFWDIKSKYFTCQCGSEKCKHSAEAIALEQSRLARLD
#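 G9a (20 nM) was preincubated 15 min with compound, then reacted 2 h at room temperature with 500 nM biotin-H3K9 peptide and 20 µM SAM. Monomethyl-H3K9 detected by AlphaScreen using anti-H3K9me1 antibody.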
# JMJD2A Tudor inh = JMJD2A Tudor domain (human) inhibition; O75164; AlphaScreen JMJD2A-Tudor / H3K4me3 peptide binding; Potency, µM (top dose mostly 114 µM), for the others: at the highest dose activity change, negative = inhibition, hits mostly inhibitors; actives 4.4% (n = 390,000); AID 504339; further: potency means the concentration at half of the fitted maximal effect; on the % scale 0 is the no-effect control and ±100 the full control effect; nearly all actives have a fitted effect of over 50% in size
# HP1b chromo inh = blocks HP1-beta chromodomain binding to methylated histone tails; P83916; AlphaScreen HP1-beta / biotin-H3K9me3 peptide binding; Potency, µM (series often up to 114 µM), without a hit: top-dose activity change, negative = inhibition, hits mostly inhibitors; actives 0.56% (n = 390,000); AID 540317; further: potency means the concentration at half of the fitted maximal effect; nearly all actives have a fitted effect of over 70% in size
#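 AlphaScreen: HP1-beta (50 nM) preformed 30 min with biotin-H3(1-18)K9me3 peptide (50 nM) in PBS pH 7.4, 0.01% Tween-20. Compound added for 30 min at RT, then streptavidin donor/nickel chelate acceptor beads (10 ug/mL) for 30 min.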
# BAZ2B inh = BAZ2B (human) inhibition. Q9UIF8. AlphaScreen BAZ2B-H3K14Ac peptide displacement. Potency, µM (top dose mostly 114 µM), without a hit: at the highest dose activity change, negative = inhibition, actives largely listed as inhibitors. actives 4.4% (n = 360,000); further: potency means the concentration at half of the fitted maximal effect; on the % scale 0 is the no-effect control and ±100 the full control effect; nearly all actives have a fitted effect of over 60% in size
#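 AlphaScreen displacement: compounds (up to 110uM) incubated 30 min at room temperature with a preformed 50 nM BAZ2B/50 nM biotinylated H3K14Ac peptide complex in PBS pH 7.4 with Tween-20. Donor and acceptor beads at 10 ug/mL final added, 20 min light-protected before reading.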
# PI5P4K alpha inh = PI5P4K alpha (human) kinase inhibition; PI5P4Kalpha enzyme, ADP-Glo luminescence, 60 min; stronger effect = lower value; max response, %; actives 1.2% (n = 330,000); AID 652105; active means max response of -50% or lower; inconclusive means between -30% and -50%; inactive means -30% or higher; further: value at the top dose of about 77 µM; on the % scale 0 is the no-effect control and ±100 the full control effect
# Target sequence (P48426 whole entry, looked up): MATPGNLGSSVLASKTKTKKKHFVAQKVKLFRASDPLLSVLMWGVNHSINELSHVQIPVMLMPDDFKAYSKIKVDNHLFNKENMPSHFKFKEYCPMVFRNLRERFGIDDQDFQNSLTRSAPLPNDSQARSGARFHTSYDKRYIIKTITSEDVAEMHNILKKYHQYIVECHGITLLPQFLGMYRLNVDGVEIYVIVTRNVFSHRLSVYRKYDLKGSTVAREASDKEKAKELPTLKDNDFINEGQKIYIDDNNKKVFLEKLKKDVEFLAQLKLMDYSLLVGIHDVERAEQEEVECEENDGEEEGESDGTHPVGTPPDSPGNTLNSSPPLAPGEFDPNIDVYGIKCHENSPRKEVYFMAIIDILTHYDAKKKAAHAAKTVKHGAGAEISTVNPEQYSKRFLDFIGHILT
#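 PI5P4Kalpha ADP-Glo assay; 5 microM ATP final; 60 min RT reaction; HEPES pH 7.4/EGTA/CHAPS, 5% DMSO; controls lacking substrate or enzyme; luminescent end-point.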
# PLK1 PBD inh = inhibitors of human PLK1 polo-box domain binding. AID 720504. actives 2.8% (n = 360,000). P53350. Plk1 PBD binding of FITC phosphopeptide, fluorescence polarization. Potency, µM, without a hit: max response, negative = inhibition, actives largely listed as inhibitors; further: potency means the concentration at half of the fitted maximal effect; series mostly up to about 57 µM; on the % scale 0 is the no-effect control and ±100 the full control effect; nearly all actives have a fitted effect of over 65% in size
# * marks the source's active call; other numbers are inactive results; ? = inconclusive; / = no result shown; [ ] = another dose, or the depositor's remark. Unless noted, the call rests on the fitted dose curve; in most records, active means well fitted curve in the direction sought with a large enough effect; inconclusive means small, poorly fitted or top-dose-only effect, or another doubt; inactive means no such curve, though single readings can be large; an effect the other way counts as inactive or inconclusive.
SMILES,G9a block,JMJD2A Tudor inh,HP1b chromo inh,BAZ2B inh,PI5P4K alpha inh,PLK1 PBD inh
Cc1cccc2sc(NNC(=O)c3ccc(S(=O)(=O)N4CCCC(C)C4)cc3)nc12 (stereo not given),25µM*,11µM*,-24%,11%,-4,-14%
O=C1CN(C(=O)CSc2nc3ccccc3c(=O)n2Cc2ccc(F)cc2)c2ccccc2N1,-23%[59 µM],-17%,23%,-33%,-11,-7%
O=C1CSC2(C(=O)N(Cc3c(F)cccc3Cl)c3ccccc32)N1c1ccc(F)c(F)c1 (stereo not given),-30%[59 µM],-22%,55%,1%[57.1 µM],/,/
CCOC(=O)C1(C)CCN1C(=O)c1ccccc1 (stereo not given),/,/,/,/,-1,-10%
CC(=O)c1ccc(N2CCN(C(=O)c3cc(-c4ccncc4)nc4ccc(Cl)cc34)CC2)cc1,9%[12.7 µM],-21%,17%,-26%,4,-10%
CC1CCCCC1NC(=O)c1cc(S(=O)(=O)N2CCCCC2)ccc1N1CCOCC1 (stereo not given),0%[12.7 µM],-15%,31%,-2%,1,-8%
O=C(COc1ccccc1F)Nc1ccc2c(c1)OCCO2,25%,-5%,-20%,-25%,-5,1%
O=C1c2ccccc2C(Nc2cccc(C(F)(F)F)c2)N1Cc1ccco1 (stereo not given),71µM*,?,18%,-7%,0,-20%
COCCCNc1oc(-c2ccccc2Cl)nc1C#N,?,-22%,-3%,-39%,-1,-5%
O=C(CSc1ncnc2ccccc12)c1ccco1,13µM*,?,?,-22%,-21,?
CCn1cc2c(n1)-c1c(oc(C(=O)Nc3ccc(Br)cc3F)c1C)CC2,-9%[59 µM],-14%,23%,-8%,/,/
N#Cc1c(NC(=O)CSc2ncc(-c3ccccc3)n2CC2CCCO2)sc2c1CCCC2 (stereo not given),11µM*,?,-26%,?,/,-1%
COc1ccc(NC(=O)Cc2ccc(NC(=O)N3CCCCc4ccccc43)cc2)c(OC)c1,-9%[59 µM],-33%,14%,-35%,/,/
O=C(CSc1ccsc1[N+](=O)[O-])N1CCN(c2ccc(Cl)cc2)CC1,50µM*,?,-16%,?,-62*,?
O=C(O)Cn1c2ccccc2c2ccccc21,0%,-9%,-11%,1%,-1,-6%
COc1ccccc1N1CCN(/N=C/C=C\c2ccccc2[N+](=O)[O-])CC1,8.9µM*,22µM*,14µM*,13µM*,-4,-11%
Cc1noc(C)c1NC(=O)Nc1ccc2c(c1)C(=O)N([C@H](C)CO)C[C@@H](C)[C@@H](CN(C)S(=O)(=O)c1cn(C)cn1)OCCCC[C@H](C)O2,/,/,/,/,-2,-15%
C/C(C/C(C)=C1/SC(=S)NC1=O)=C1\SC(=S)NC1=O,28µM*,?,?,-16%,-105*,19µM*
CC(C)CCNC(=O)C1CCN(Cc2cccc(OCc3ccccc3)c2)CC1,/,10µM*,?,?,0,-13%
Cc1ccccc1Nc1ncnc2c1cnn2-c1ccccc1,-30%,-8%,58%,8%,/,-6%
COC(=O)[C@H](C)[C@H](CC(C)C)NC(=O)[C@H](C)[C@H](CC(C)C)NC(=O)c1ccccn1,/,-5%,28%,/,/,/
COc1ccc(C2/C=C\CN(S(=O)(=O)c3ccc(C)cc3)C(Cc3ccccc3)C(=O)N2Cc2ccc(F)cc2)cc1 (stereo not given),/,-30%,35%,/,/,/
Cc1ccc(NC(=O)c2cccn2-c2nnc(N3CCCCC3)s2)cc1Cl,-35%[59 µM],-29%,11%,-29%,/,/
CCOC(=O)C1CCCN(S(=O)(=O)c2cc3c(cc2C)NC(=O)CO3)C1 (stereo not given),-1%[59 µM],-20%,21%,-22%,/,/
CN(C)S(=O)(=O)c1cccc(NC(=O)c2ccc(NS(=O)(=O)c3cccs3)cc2)c1,/,-15%,24%,/,-19,-5%
SMILES,G9a block,JMJD2A Tudor inh,HP1b chromo inh,BAZ2B inh,PI5P4K alpha inh,PLK1 PBD inh
CCc1cccc(C)c1NC(=O)C(CC)Sc1nncn2c1cc1occc12 (stereo not given),0%[59 µM],1%,24%,-13%,/,/
Cc1ccc(-c2csc(=Nc3ccccc3)n2CCCO)cc1,16µM*,35µM*,?,45µM*,/,/
O=C1CC(c2ccco2)Cc2nc(N3CCc4ccccc4C3)ncc21 (stereo not given),45µM*,-25%,-11%,?,-29,-20%
O=C(NN=C1CCN(Cc2ccccc2)CC1)c1ccccc1,34%[59 µM],7.9µM*,-17%,-7%,-1,-15%
CC(C)C/C(O)=C/c1nc2cc(Cl)ccc2oc1=O,35µM*,?,16%,?,9,-7%
O=C(O)C1CCCCC1C(=O)NCCCn1ccnc1 (stereo not given),?,-34%,8%,79µM*,/,-2%
O=C(NCc1n[nH]c(=S)n1-c1ccc([N+](=O)[O-])cc1)c1ccc(S(=O)(=O)N2CCOCC2)cc1,7.1µM*,56µM*,22%,-7%,0,-10%
COc1ccc2ccccc2c1CN(C)Cc1ccccc1,-7%[0.501 µM],28µM*,14%,?,-5,0%
Cc1[nH]c2ccc(C(=O)OC(C)C(=O)NC3(C#N)CCCCC3)cc2c1C (stereo not given),45µM*,?,4%,50µM*,0,0%
O=c1c2cc(Cl)ccc2nc(-c2ccccc2)n1O,-29%,?,-1%,79µM*,-5,-1%
COCc1nnc(NC(=O)CSCc2ccccc2)s1,15%[0.0925 µM],-14%,9%,?,-7,21µM*
Cc1ccc(CN(C(=O)COc2ccccc2Cl)c2ccccn2)o1,1%[59 µM],-7%,30%,?,/,/
CCOc1ccc(NC(=O)CN2CCN(CC(=O)Nc3ccc(F)cc3)CC2)cc1,3%[12.7 µM],-10%,67%,1%,8,-7%
CCN(CC)CCn1c(NCc2nc3ccccc3n2Cc2ccccc2)nc2ccccc21,?,?,6%,?,/,2%
Cc1ccc(S(=O)(=O)Nc2c(C)nn(C)c2C)cc1C,16%[59 µM],-4%,19%,-1%,-4,-1%
CN1CCCN(Cc2ccccc2Br)CC1,22µM*,0.89µM*,?,?,-5,-7%
CCN(CC)C(=O)C(=O)c1cccn1-c1cccc(OC)c1C#N,5%,-12%,22%,-2%,0,-7%
COc1ccc(/C=C/C(=O)c2cc(Cl)ccc2O)c(OC)c1,/,?,?,25µM*,35,5%
COc1ccc(-n2c(SCC(=O)Nc3ncc(Cl)cc3Cl)nc3ccccc32)cc1,45µM*,/,/,-29%,/,/
